Tested on: Vero E6 infected with SARS-CoV-2
Assay: inhibition of SARS-CoV-2 cytopathic effect; higher = more antiviral protection, active = above 15
Settings: 48 h

Measured: inhibition of SARS-CoV-2 cytopathic effect

CNCC(O)c1ccc(O)c(O)c1 (racemic) [DL-Adrenaline]
inactive: 1 nM 1.39% | 8.33 nM -1.53% | 100 nM 1.56% | 833.33 nM -2.05% | 10000 nM -1.47%

COc1cccc(-c2cc(NCc3ccc4c(c3)OCO4)nc(N)n2)c1
inactive: 1 nM 0.39% | 8.33 nM -1.05% | 100 nM 0.16% | 833.33 nM -2.75% | 10000 nM -1.99%

O=C(O)Cc1ccc(OCCNC[C@H](O)c2ccccc2)cc1
inactive: 1 nM 2.57% | 8.33 nM 3.11% | 100 nM 0.37% | 833.33 nM -0.56% | 10000 nM 1.01%

Cc1cc(C)cc(C(=O)O[C@H]2C[C@H]3CC[C@@H](C2)N3C)c1 [tropanyl-3,5-dimethylbenzoate]
inactive: 1 nM -1.37% | 8.33 nM 1.19% | 100 nM 2.71% | 833.33 nM -1.34% | 10000 nM 1%

Cc1ncc([N+](=O)[O-])n1CC(C)O (stereo not given) [secnidazole]
inactive: 1 nM -4.41% | 8.33 nM -8.4% | 100 nM -5.52% | 833.33 nM -10.4% | 10000 nM -9.47%

C[n+]1c2cc(N)ccc2cc2ccc(N)cc21 [acriflavinium]
inactive: 1 nM -3.77% | 8.33 nM -2.4% | 100 nM -2.84% | 833.33 nM -0.42% | 10000 nM -5.69%

Clc1cccc(-c2nnnn2Cc2cccnc2)c1Cl
inactive: 1 nM -1.94% | 8.33 nM -0.7% | 100 nM 0.71% | 833.33 nM -2.59% | 10000 nM -3.45%

O=C(Nc1nc(-c2cc(Cl)cs2)c(N2CCN(C3CCCCC3)CC2)s1)c1cnc(N2CCC(C(=O)O)CC2)c(Cl)c1 [avatrombopag]
inactive: 1 nM 2.06% | 8.33 nM 0.14% | 100 nM 0.09% | 833.33 nM -3.82% | 10000 nM -0.97%

Clc1ccc(C2(c3ccc(-c4cn[nH]c4)cc3)CCNCC2)cc1
inactive: 1 nM 1.57% | 8.33 nM -1.08% | 100 nM 1.96% | 833.33 nM -6.2% | 10000 nM -7.71%

N[C@@H](CC(=O)N1CCn2c(nnc2C(F)(F)F)C1)Cc1cc(F)c(F)cc1F [sitagliptin]
inactive: 1 nM -0.24% | 8.33 nM 1.03% | 100 nM 2.43% | 833.33 nM 3.7% | 10000 nM 1%

COc1ccccc1N1CCN(CCN2C(=O)CC3(CCCC3)CC2=O)CC1
inactive: 1 nM 0.12% | 8.33 nM 1.57% | 100 nM 2.97% | 833.33 nM 1.51% | 10000 nM 0.47%

COCCCN1CCC(NC(=O)c2cc(Cl)c(N)c3c2OCC3)CC1 [prucalopride]
inactive: 1 nM 0.43% | 8.33 nM 1.93% | 100 nM -0.24% | 833.33 nM 3.32% | 10000 nM 1.47%

CN1C[C@H](CNC(=O)OCc2ccccc2)C[C@@H]2c3cccc4c3c(cn4C)C[C@H]21 [metergoline]
inactive: 1 nM -10.3% | 8.33 nM -6.82% | 100 nM -4.21% | 833.33 nM -6.12% | 10000 nM -2.89%

CN(C(=O)CCCOc1ccc2[nH]c(=O)ccc2c1)C1CCCCC1 [cilostamide]
inactive: 1 nM 0.62% | 8.33 nM 1.01% | 100 nM -0.1% | 833.33 nM 0.52% | 10000 nM -0.25%

C=C1/C(=C\C=C2/CCC[C@]3(C)[C@@H]([C@H](C)/C=C/C=C/C(O)(CC)CC)CC[C@@H]23)C[C@@H](O)C[C@@H]1O [seocalcitol]
inactive: 1 nM -3.06% | 8.33 nM -2.2% | 100 nM -0.09% | 833.33 nM 1.95% | 10000 nM 1.01%

CC(C)(c1ccc(O)cc1)c1ccc(O)cc1 [bisphenol-A]
inactive: 1 nM 3.73% | 8.33 nM 8.2% | 100 nM 2.75% | 833.33 nM 1.31% | 10000 nM 4%

O=C1CCC[C@@H]2[C@H]3CCCN4CCC[C@@H](CN12)[C@@H]34 [matrine]
inactive: 1 nM -2.75% | 8.33 nM -0.7% | 100 nM -1.73% | 833.33 nM -0.8% | 10000 nM -2.2%

C=C[C@]1(C)CC[C@@H](C(=C)C)C[C@H]1C(=C)C [beta-elemene]
inactive: 1 nM 2.14% | 8.33 nM 1.03% | 100 nM 0.39% | 833.33 nM 0.7% | 10000 nM 0.82%

CC1CC(OC(=O)C(O)c2ccccc2)CC(C)(C)C1 (stereo not given) [cyclandelate]
inactive: 1 nM -0.8% | 8.33 nM 0.54% | 100 nM -0.37% | 833.33 nM -0.91% | 10000 nM -1.81%

C/N=C(/NC#N)NCCSCc1csc(NC(=N)N)n1 [tiotidine]
inactive: 1 nM -3.61% | 8.33 nM -1.47% | 100 nM -1.51% | 833.33 nM -3.05% | 10000 nM -1.02%

CCCCC(=O)N(Cc1ccc(-c2ccccc2-c2nnn[nH]2)cc1)[C@H](C(=O)O)C(C)C [valsartan]
inactive: 1 nM 0.84% | 8.33 nM -1.89% | 100 nM 0.86% | 833.33 nM 0.99% | 10000 nM 0.91%

CC1(C)[C@H]2CC[C@]1(C)[C@@H](O)[C@H]2O [cis-exo-camphanediol-2,3]
inactive: 1 nM 1.51% | 8.33 nM 2.75% | 100 nM 4.45% | 833.33 nM 5.23% | 10000 nM 0.605%

Ic1cc(-c2ccccc2)ncn1 [4-iodo-6-phenylpyrimidine]
inactive: 1 nM -0.63% | 8.33 nM 0.56% | 100 nM -2.43% | 833.33 nM 1.94% | 10000 nM -1.36%

CC(C)c1cccc2c1OC(C(C)C)C(=S)N2CC(=O)O (stereo not given)
inactive: 1 nM -0.74% | 8.33 nM 3.31% | 100 nM 1.03% | 833.33 nM 1.02% | 10000 nM -0.31%

Cc1cc(Nc2ncnc3ccc(-c4ccc(CNCCS(C)(=O)=O)o4)cc23)ccc1Oc1ccn2ncnc2c1 [HER2-Inhibitor-1]
inactive: 1 nM 2.32% | 8.33 nM 3.23% | 100 nM -0.2% | 833.33 nM -2.65% | 10000 nM 3.1%

CC(C)(C)NC(=O)[C@@H]1CN(Cc2cccnc2)CCN1C[C@@H](O)C[C@@H](Cc1ccccc1)C(=O)N[C@H]1c2ccccc2C[C@H]1O [indinavir]
inactive: 1 nM -3.73% | 8.33 nM -5.87% | 100 nM -9.09% | 833.33 nM -8.27% | 10000 nM -10.5%

NCC[C@H](O)C(=O)N[C@@H]1C[C@H](N)[C@@H](O[C@H]2O[C@H](CN)[C@@H](O)[C@H](O)[C@H]2O)[C@H](O)[C@H]1O[C@H]1O[C@H](CO)[C@@H](O)[C@H](N)[C@H]1O [amikacin]
inactive: 1 nM -1.45% | 8.33 nM 0.75% | 100 nM 0.51% | 833.33 nM 2.36% | 10000 nM -0.28%

CCOC(=O)Nc1ccc(NCc2ccc(F)cc2)cc1N [Retigabine]
inactive: 1 nM -1.92% | 8.33 nM 1.16% | 100 nM -1.6% | 833.33 nM -2.18% | 10000 nM 1.01%

Cc1ccc(NC(=O)c2ccc(CN3CC[C@H](N(C)C)C3)c(C(F)(F)F)c2)cc1Nc1nccc(-c2cncnc2)n1 [bafetinib]
inactive: 1 nM 3.35% | 8.33 nM -0.19% | 100 nM 0.01% | 833.33 nM -3.15% | 10000 nM -4.8%

CC(C)(C)NCC(O)COc1cccc2[nH]c(C#N)cc12 (stereo not given) [cyanopindolol]
inactive: 1 nM 1.56% | 8.33 nM 1.94% | 100 nM 0.47% | 833.33 nM -2.7% | 10000 nM -1.96%

CCOC(=O)Nc1nc2ccccc2[nH]1 [lobendazole]
inactive: 1 nM -9.74% | 8.33 nM -7.4% | 100 nM -4.73% | 833.33 nM -6.72% | 10000 nM -11.2%

O=C(O)c1cc(=O)c2c(OCC(O)COc3cccc4oc(C(=O)O)cc(=O)c34)cccc2o1 [cromoglicic-acid]
inactive: 1 nM -0.6% | 8.33 nM -0.04% | 100 nM -1.5% | 833.33 nM 0.49% | 10000 nM -0.11%

COc1cc(NC(=O)Nc2cccc(CNC(=O)O[C@H]3CCOC3)c2)ccc1-c1cnco1 [merimepodib]
inactive: 1 nM 0.31% | 8.33 nM 0.11% | 100 nM -0.15% | 833.33 nM 2.5% | 10000 nM 8.45%

COC1(C2=NCCN2)COc2ccccc2O1 (stereo not given)
inactive: 1 nM 0.37% | 8.33 nM 1.98% | 100 nM -0.68% | 833.33 nM 1.5% | 10000 nM 1.58%

C[C@H](N)Cc1cccc(O)c1 [gepefrine]
inactive: 1 nM 1.14% | 8.33 nM 1.71% | 100 nM 1.51% | 833.33 nM 1.38% | 10000 nM 0.56%

O=C1CCCN1CC#CCN1CCCC1 [oxotremorine-sesquifumarate]
inactive: 1 nM 0.81% | 8.33 nM 2.23% | 100 nM 4.01% | 833.33 nM 3.15% | 10000 nM 0.96%

Nc1n[n+]([O-])c2ccccc2[n+]1[O-] [tirapazamine]
inactive: 1 nM -0.88% | 8.33 nM 0.77% | 100 nM 2.11% | 833.33 nM 0.37% | 10000 nM 2.74%

Cc1cccc(N(C)C(=S)Oc2ccc3ccccc3c2)c1 [tolnaftate]
inactive: 1 nM -0.91% | 8.33 nM 0.08% | 100 nM -1.72% | 833.33 nM 1.03% | 10000 nM 3.31%

NNC(=O)CN1C(=O)CN=C(c2ccccc2)c2cc(Br)ccc21 [gidazepam]
inactive: 1 nM 0.8% | 8.33 nM 2.74% | 100 nM 1.83% | 833.33 nM 2.01% | 10000 nM 3.71%

CCCC(=O)N1CCCN(c2nc(N)c3cc(OC)c(OC)cc3n2)CC1 [bunazosin]
inactive: 1 nM -0.32% | 8.33 nM -1.38% | 100 nM 1.21% | 833.33 nM 0.02% | 10000 nM 0.07%

— the supplement of paper PMC13380429
